Source: PubChem BioAssay
Sampled rows, rich in hits. Any-hit rate of the full collection: about 1.7%.
BJeLR lethal: BJeLR cell viability loss. inhibition, % (concentration not given with the values). 300,000 compounds, 0.17% hits. BJeLR (HRASV12) viability, CellTiter-Glo ATP luminescence, 48 h. AID 1554; in the data active means inhibition above about 50%
SSB-PriA inh: blocks PriA binding to SSB C-terminal tail | 430,000 compounds, 0.6% hits | inhibition, % at 33 µM | AID 1272365 | AlphaScreen SSBct-PriA binding, biotinylated peptide; in the data active means inhibition mostly above about 37%, no sharp cut-off; inactive means mostly below about 20%;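 further: plate controls were negative control peptide for no effect and reference peptide for full effect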
PfHsp40 rescue: rescue of PfHsp40-mediated yeast toxicity; S. cerevisiae expressing PfHsp40, growth rescue, ATP luminescence; growth rescue, % at 12.5 µM; 340,000 compounds, 0.68% hits; in the data active means growth rescue above about 28%, passing the limit was not always enough;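 further: yeast W303a lacking pdr1 and pdr3 grown in galactose medium; growth measured after three days at 30 °C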
PrP UTR inh: inhibition of PrP 5' UTR reporter expression; cell-based PrP 5' UTR mRNA reporter, plate reader; inhibition, % (concentration not given with the values); 340,000 compounds, 0.35% hits; AID 488862; in the data active means inhibition above about 52%; further: 0 = median of the neutral control wells
Y pestis TopoI: inhibitors of Yersinia pestis topoisomerase I; activity, % at 10 µM; 360,000 compounds, 0.064% hits; Y. pestis Topo-I cleavage product accumulation, plate reader; in the data active means activity above about 50%, passing the limit was not always enough
PrPC surface inh: reduces human prion protein on the cell surface. P04156. cell surface PrPC, TR-FRET read-out. inhibition, % at 13.8 µM. 370,000 compounds, 0.43% hits; in the data active means inhibition above about 24%; further: 0% = median of the test wells and 100% = reference compound wells
Starred values were filed as active, the others as inactive; . = no result shown.

SMILES	BJeLR lethal	SSB-PriA inh	PfHsp40 rescue	PrP UTR inh	Y pestis TopoI	PrPC surface inh
c1coc(-c2nc(-c3ccco3)c(-c3ccco3)nc2-c2ccco2)c1	11	43*	1	-8	5	-11
CC(C)c1nc(SCC(=O)NC2CCCCC2)c2ccccc2n1	-8	-13	1	7	2	3
Cc1ccc(CC(=O)Nc2nc3c(s2)CCCC3)c(C)c1	.	21	.	.	.	.
CCN1CCCc2cc(CCNC(=O)c3ccc(C(F)(F)F)cc3)ccc21	.	27	.	.	.	.
O=[N+]([O-])c1ccc(-c2nnc(-c3ccccc3)c(NCCCO)n2)cc1	-1	-1	-1	-10	-11	-47
Cc1cc(F)ccc1S(=O)(=O)Nc1ccc2c(c1)CN(C(=O)c1ccco1)CC2	.	-1	.	.	.	.
CC(C)(C)S(=O)(=O)c1cnc(-c2ccccn2)nc1N	-4	-16	-2	-5	2	4
CC(C)(C)c1csc(CN2CCN(CC(=O)N3CCc4ccccc43)CC2)n1	.	6	.	.	.	.
Cc1cc(NC(=O)c2ccc(Cl)cc2Cl)n(-c2nc(-c3cccs3)cs2)n1	.	3	.	.	.	.
CCC(=O)OCC(=O)Nc1ccc(OC)cc1[N+](=O)[O-]	11	-9	0	-35	5	-3
CC1=CC(=O)C=C(C)C1=NOS(=O)(=O)c1ccccc1	82*	-21	335*	-4	-9	-6
COC(=O)c1sc2cccc(F)c2c1S(=O)(=O)NCc1cccnc1	.	52*	.	.	.	.
CC1CN(C(=O)CCc2ccccc2)C(C)CN1C(=O)CCc1ccccc1 (stereo not drawn)	-1	-33	45*	-28	15	1
CCOC(=O)c1cnc(-n2nc(C)cc2C)nc1NC1CCCC1	-2	2	163*	-5	16	4
COc1ccc2c(c1)[C@H]1[C@H](CO2)[C@H](c2ccccc2)[C@]2(C)C(=O)Nc3ccc(Cl)cc3C(=O)N12	.	16	268*	-63	4	12
O=C(Cc1cccc2ccccc12)Nc1nc(-c2ccc(Br)s2)cs1	.	9	.	.	.	.
CCN1CCN(CC(=O)Nc2cc(S(=O)(=O)N3CCCCC3)ccc2Cl)CC1	.	-7	56*	-12	11	-5
Cc1ccc(-n2[nH]c(C)c(/C=N/NC(=O)c3ccc(O)cc3O)c2=O)cc1	3	.	76*	-1	3	.
O=C(OCCN1CCCCC1)C1(c2ccccc2)CCCC1	7	-7	-1	-16	15	-4
Cc1cc(N2CCCC2)nc(Nc2ccc(NS(=O)(=O)c3ccc(I)cc3)cc2)n1	.	44*	.	.	.	.
O=C(Nc1nc(C(=O)NCc2ccc(F)cc2)cs1)c1ccc(Cl)cc1	.	3	.	.	.	.
CCCN1CCCc2cc(CCNC(=O)c3cccc(C)c3)ccc21	.	59*	.	.	.	.
CCCSc1ccc([C@@H]2[C@@H]3C(=O)N(C)C(=O)[C@@H]3[C@]3(C(=O)OC)CCCN23)cc1OC	.	9	63*	-20	10	.
CCOc1ccccc1C(=O)N1CCN(c2cccc(Cl)c2)CC1	53*	6	0	53	20	10
C#CCn1c(=NC(=O)CSCC(=O)NC2CCCCC2)sc2ccccc21	.	43*	.	.	.	.
SMILES	BJeLR lethal	SSB-PriA inh	PfHsp40 rescue	PrP UTR inh	Y pestis TopoI	PrPC surface inh
O=C(NCc1ccc2c(c1)OCO2)C(=O)NCc1ccc([C@@H](O)c2ccco2)s1	.	-5	.	.	.	.
Cc1ccc(-c2nc(Nc3ccc(O)cc3)c3ccccc3n2)cc1	-4	-3	3	2	-15	12
Cc1ccc(C(C)NC(=S)NCc2ccc(F)cc2)c(C)c1 (stereo not drawn)	-3	-30	117*	2	4	3
Cc1c(C(=O)OCC2CCCO2)[nH]c2c1C(=O)CC(c1ccco1)C2 (stereo not drawn)	33	-20	1	-32	4	.
O=C(/C=C/c1ccccc1[N+](=O)[O-])c1ccccc1Br	4	15	60*	-20	-6	-11
O=C(NCc1ccnc(-c2cccs2)c1)c1ccc(F)cc1Cl	.	2	.	.	.	.
CC1(C)C[C@H]2C=C(C=O)[C@]3(C=O)C[C@]3(C)[C@H]2C1	92*	4	-1	-1	3	-2
O=C(c1cc(Nc2ccc(Br)cc2)c2ccccc2n1)N1CCSCC1	.	-7	.	.	.	.
Cc1ccc(C(=O)C(C)OC(=O)C2CCN(c3ccc(C(F)(F)F)cn3)CC2)cc1 (stereo not drawn)	.	-20	1	-18	55*	-7
C=CS(=O)(=O)N(Cc1ccc(F)cc1)C(=C)C(=O)OC	.	.	.	.	.	53*
S=C(Nc1cccc(Cl)c1)Nc1cccc2cnccc12	.	3	31*	-9	5	.
CC(C)(C)C1CCc2[nH]c3ccccc3c(=O)c2C1 (stereo not drawn)	-6	14	102*	-29	3	7
CCOc1ccc(S(=O)(=O)NC[C@](C)(O)COC)cc1F	.	-2	.	.	.	.
O=C(c1ccc(CSCc2ccccc2F)o1)N1CCN(c2ccc(N3CCOCC3)nn2)CC1	5	96*	-1	-2	25	-7
CCCCC(=O)Nc1ccc(C(=O)Nc2ccc(OC)cc2[N+](=O)[O-])cc1	3	1	4	-31	-5	-13
C=CCn1c(SCn2nnc3ccccc3c2=O)nnc1-c1ccc(Br)cc1	-6	-6	114*	-15	5	6
CCOc1cccc2cc(-c3csc(NC(=O)c4ccn(CC)n4)n3)oc12	.	-6	.	.	.	.
Cc1ccccc1Cn1cc(CCC(=O)N2CCOCC2)c2ccccc21	-2	8	4	-12	54*	-2
CCC(C)n1c(=O)c2sccc2n2c(CCCC(=O)N3CCC(C(N)=O)CC3)nnc12 (stereo not drawn)	-12	43*	-1	-6	-13	0
O=C(NC[C@H]1CCCN1c1nc2ccccc2o1)c1ccc(-n2cccc2)cc1	.	29*	.	.	.	.
CC(=O)N1N=C(c2ccc([N+](=O)[O-])cc2)CC1c1ccccc1Cl (stereo not drawn)	4	45*	1	-23	4	-28
COc1ccccc1-c1nnc2sc(-c3cnccn3)nn12	-4	-6	1	-9	-4	-15
O=C(Nc1nc(CN2CCc3ccccc3C2)cs1)c1ccccc1Cl	.	8	.	.	.	.
CCc1ccc([C@@H]2CC=C(C(=O)O)[C@H](c3ccc(Cl)cc3)N2S(=O)(=O)c2ccc(C)cc2)cc1	.	-10	281*	-11	9	4
CC(=O)Nc1ccc(/C=N/Nc2nc3ccccc3[nH]2)cc1	67*	.	0	-25	-31	-12
SMILES	BJeLR lethal	SSB-PriA inh	PfHsp40 rescue	PrP UTR inh	Y pestis TopoI	PrPC surface inh
COc1ccccc1C(=O)NC(=S)Nc1ccccc1N1CCCC1	-1	.	-1	-6	3	9
O=C(CSc1ccc(-c2ccccn2)nn1)N1CCCC1	12	24	91*	-13	-1	11
COc1ccc(-c2cc3nc4n(c(=O)c3s2)CCC4)cc1	25	-7	3	35	1	-14
O=C(Nc1cccc(-c2ccc3nnc(-c4cccs4)n3n2)c1)c1ccc(Br)o1	.	-14	.	.	.	.
COC(CNS(=O)(=O)C1CC1)c1ccco1 (stereo not drawn)	.	5	.	.	.	.
O=C1C(=C(I)I)c2ccccc2-c2ccccc21	.	81*	0	-40	-15	4
Cc1ccc(-n2ncc3c(=O)[nH]c(SCC(=O)N4CCC(C)CC4)nc32)cc1C	.	86*	2	-12	0	2
Cc1ccc(S(=O)(=O)N(C)c2c(C)ccc(S(=O)(=O)N3CCN(C=O)CC3)c2C)cc1	-4	8	1	-18	7	1
Nc1ccc(OCc2ccccc2)cc1[N+](=O)[O-]	.	2	0	-38	-1	-30
